The structures appear in SMILES notation. Values joined by “and” are separate entries in the source; they are usually repeats but may differ in a detail not shown here. Identical values can stand only once. About 5,100 (32%) of roughly 16,000 compounds were called active. Another 25% or so got no clear call; they are omitted. This is one part of the list. Values without a mark were called inactive. Calls come from the whole dose curve; as a rule, active = well fitted curve in the direction sought with a large enough effect; inconclusive = small, poorly fitted or top-dose-only effect, or effect the other way; inactive = no such curve, though single readings can be large or run the other way.

As usually defined, the AC50 is the concentration giving half of the maximal activity seen.
% is set by controls: 0 for no effect and ±100 for the full control effect.

Chain of Cytochrome P450 3A4 (Homo sapiens) (P08684 whole entry, looked up): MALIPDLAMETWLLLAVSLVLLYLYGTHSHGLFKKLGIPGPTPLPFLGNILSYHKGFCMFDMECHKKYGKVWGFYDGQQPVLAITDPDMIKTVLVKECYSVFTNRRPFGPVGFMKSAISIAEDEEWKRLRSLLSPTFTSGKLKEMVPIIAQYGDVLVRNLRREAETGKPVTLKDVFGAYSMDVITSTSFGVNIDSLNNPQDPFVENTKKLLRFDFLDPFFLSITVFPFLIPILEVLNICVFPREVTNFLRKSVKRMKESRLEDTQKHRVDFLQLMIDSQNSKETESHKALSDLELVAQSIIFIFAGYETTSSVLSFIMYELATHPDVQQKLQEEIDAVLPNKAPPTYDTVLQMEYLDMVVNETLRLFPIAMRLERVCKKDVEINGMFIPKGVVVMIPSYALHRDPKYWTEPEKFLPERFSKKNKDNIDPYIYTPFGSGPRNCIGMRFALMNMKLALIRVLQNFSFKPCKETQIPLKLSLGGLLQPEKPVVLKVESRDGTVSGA

This assay addresses Cytochrome P450 3A4 (Homo sapiens) (UniProt P08684). Put plainly: Cytochrome panel assay with activity outcomes. The settings on record: recombinant CYP, pro-luciferin dealkylation, luminescence, p450-cyp3a4; series mostly up to 57.1 µM.
Consider `CC1(C)C2([N+](=O)[O-])CN3CC1([N+](=O)[O-])CN(C2)C31CCCC1`, for which the AC50 entry is “inactive”.
Consider `Cc1ccc(C(=O)N/N=C/c2sc(=O)n(Cc3cccc(C(=O)O)c3)c2Cl)cc1`, for which the AC50 result was “inactive”.
The same measure, in the same setting: the result for `O=C(NCCCN1CCN(c2ccccc2F)CC1)C1CCC(=O)N1C1CCCCC1` (stereo unspecified) reads “inactive”; that for `CC1=C(\C=C/C(C)=C/C=C\C(C)=C\C(=O)O)C(C)(C)CCC1`, “inactive”.
For `O=C(CN(Cc1ccccc1Cl)C(=O)c1ccc(CN2CCOCC2)o1)NCC1CCCO1` (stereo unspecified), the concentration at half-maximal activity (AC50) was 12.6 µM (active).
On the same count and under the same terms, the result for `COc1ccc2[nH]cc(CCNc3ncnc4ccc(-c5cccc(C#N)c5)cc34)c2c1` reads 2.51 µM (active).
Take `COc1cc2nc3c(c([Si](C)(C)C(C)(C)C)c2cc1OC)Cn1c-3cccc1=O`: the AC50 is 3.98 µM (active).
Same read-out and setting: the result for `Cc1cnc(CNc2ncncc2-c2ccccc2C)cn1` reads 1 µM (active).
With `O=S(=O)(Nc1ccc(Cc2ccncc2)cc1)c1cccs1`, the AC50 is 0.355 µM (active).
As to `Nc1[nH]n2c(=O)cc(-c3ccccc3)nc2c1N=Nc1ccccc1`, the activity, negative = inhibition is -10.8% [at 2.29 µM].
For the compound `O=C(c1ccco1)N1CCC[C@@]2(CCN(c3ccccc3)C2)C1`, the AC50 was 12.6 µM (active).
For the compound `O=C(NOC(=O)c1cc(Br)ccc1Cl)c1cccs1`, the AC50 entry was “inactive”.
As to `COc1ccc([C@@H](C)c2cc3c(cc2O)OCO3)cc1`, the AC50 is 2.51 µM (active).
`CCOC(=O)[C@]1(CC(=O)O)CCCC1=O`: the activity, negative = inhibition was -3.51% [at 11.4 µM].
As to `COC(=O)c1nn(-c2ccccc2)c(=O)cc1Oc1ccccc1`, the activity, negative = inhibition is -20.9% [at 11.4 µM].
With `Cc1cccc(CNc2ncnc3ccc(-c4ccc5c(c4)OCO5)cc23)c1`, the AC50 was 2 µM (active).
Take `CN(Cc1ccco1)c1ncncc1-c1cccc(C#N)c1`: the AC50 was 7.94 µM (active).
Take `O=C(O)CCNc1ncnc2nc[nH]c12`: the activity, negative = inhibition was -0.12% [at 11.4 µM].
Consider `Cc1c(CCO)c(=O)n(C)n1C(=O)c1ccc(F)cc1`, for which the AC50 result was “inactive”.
On the same count and under the same terms, the result for `CN(C)c1ccc(-c2ccc3ncnc(N4CCNCC4)c3c2)cc1` reads 20 µM (active); that for `O=S1(=O)[C@H]([C@H]2CC3c4ccccc4C2c2ccccc23)[C@@H](N2CCCCC2)[C@@H]1c1ccccc1`, 1 µM (active).
As to `COc1ccc(/C=C2\N=C(c3c(-c4ccccc4)noc3C)OC2=O)cc1OC`, the AC50 entry was “inactive”.
`O=C(O)CN1CCN(Cc2ccc(F)cc2Cl)C1=O`: the AC50 was 2.24 µM (active).
Still for that read-out and setting: the result for `COCc1nnc(NC(=O)c2ccc(S(=O)(=O)N3CCCCCC3)cc2)o1` reads “inactive”; that for `CC[N+](CC)(CC)CCOc1ccc(/C=C\c2ccccc2)cc1`, “inactive”; that for `CN(C(=O)Cn1nnc(-c2cccc(C(F)(F)F)c2)n1)C1CCCCC1`, “inactive”.
Regarding `COc1ccc(-c2nc3cnc(N4CCOCC4)nc3n(CCC#N)c2=O)cc1`, the AC50 result was “inactive”.
On the same count and under the same terms, the result for `O=C(COC(=O)c1cccnc1Cl)c1ccccc1` reads “inactive”; that for `S=c1nc(-c2ccccc2)oc2c1CCCC2`, “inactive”.
Still for that read-out and setting: the figure for `COc1cccc(Nc2ncc3nc(C)c(=O)n(CCc4ccccc4)c3n2)c1` is 7.94 µM (active).
Consider `NC(N)=NC(N)=Nc1ccccc1` (tested in a mixture with another compound), for which the activity, negative = inhibition is -12.3% [at 11.4 µM].
`O=C(O)c1ccc(S(=O)(=O)N=Nc2c(O)[nH]c3ccccc23)cc1`: the activity, negative = inhibition was 14.3% [at 11.4 µM].
With `CN(C)c1ncc2nc(CCc3ccccc3)c(=O)n(-c3ccccc3)c2n1`, the AC50 is 6.31 µM (active).
For `Cc1cccc(CNc2ncnc3ccc(-c4c(C)noc4C)cc23)c1`, the AC50 is 0.794 µM (active).
The same measure, in the same setting: the figure for `Cc1ccc(S(=O)(=O)c2cc3ccccc3oc2=Nc2ccc3c(c2)OCO3)cc1` is 2 µM (active).
`COCCn1c(=O)c(-c2cccs2)nc2cnc(OC)nc21`: the AC50 was 10 µM (active).
Take `CCC(=O)Nc1nnc(C(C)(C)C)s1`: the AC50 entry is “inactive”.
`Cc1ccc(C(=O)C2=C(O)C(=O)N(CCCn3ccnc3)C2c2ccc(OC(C)C)cc2)o1` (stereo unspecified): the concentration at half-maximal activity (AC50) is 7.94 µM (active).
As to `C[C@H](NC(=O)c1ccc(Cl)c(Cl)c1)c1ccc(-c2ccccc2)cc1`, the activity, negative = inhibition is -6.52% [at 11.4 µM].
In the case of `N#CC(=C(/N)Sc1ccccc1N)/C(C#N)=C(/N)Sc1ccccc1N`, the concentration at half-maximal activity (AC50) is 316 nM (active) and 3.16 µM (active).
Same read-out and setting: the figure for `CC(C)n1nnnc1SCC(=O)NCc1ccc2c(c1)OCO2` is 0.891 µM (active).
On the same count and under the same terms, the entry for `CC(=O)N1CCC2(CC1)CN(c1ccccc1)C2` is “inactive”.
Regarding `COc1cccc(NC(=O)COC(=O)c2nc3nccc(C)n3n2)c1`, the AC50 result was “inactive”.
On the same count and under the same terms, the figure for `O=C1[C@H]2[C@H]3[C@H](O)[C@H](O)C/C(=N/OC[C@@H](O)COCc4ccco4)[C@H]3CC[C@@H]2C(=O)N1Cc1ccc2c(c1)OCO2` is 3.16 µM (active); for `Cc1nc2ccccn2c1C(=O)N/N=C/c1ccccc1[N+](=O)[O-]` it is 12.6 µM (active).
The same measure, in the same setting: the result for `COc1ccc2[nH]cc(CCNc3cc(-c4ccccc4C)ncn3)c2c1` reads 5.01 µM (active).
With `CCN(CC)c1ccc(N2C(=O)/C(=C\c3cccnc3)SC2=S)cc1`, the activity, negative = inhibition is -14.7% [at 2.29 µM].
Take `CCCN=C(N)NCCC[C@H](N)C(=O)O`: the AC50 result was “inactive”.
Same read-out and setting: the result for `CCn1cc(C(=O)NCC(=O)OC)c2cc(OC)c(OC)cc2c1=O` reads “inactive”; that for `COc1ccc(NC(=O)C2c3cc(OC)c(OC)cc3C(=O)N(C)C2c2cccnc2)cc1OC` (stereo unspecified), 25.1 µM (active).
On to `c1cncc(-c2nccc(NCc3cccs3)n2)c1`, for which the AC50 is 1 µM (active).
Still for that read-out and setting: the result for `N[C@H](C(=O)O)c1cc(O)cc(O)c1` reads 12.6 µM (active); that for `N#Cc1c[nH]n2c(=O)c3c(nc12)CCCC3`, “inactive”; that for `Cc1nn(-c2ccccc2)c(Cl)c1C(=O)Nc1c(C)n(C)n(-c2ccccc2)c1=O`, “inactive”.
`O=C(O)C[C@H](NC(=O)CP(=O)(O)O)C(=O)O.[NH-][C@@H]1CCCC[C@@H]1[NH-].[Pt]`: the activity, negative = inhibition was -3.72% [at 11.4 µM].
For the compound `c1ccc(C(c2ccccc2)N2CCCC3(CCNCC3)C2)cc1`, the concentration at half-maximal activity (AC50) was 1.26 µM (active).
In the case of `Cc1cc(Oc2ccccc2)nc(NCc2ccccc2)n1`, the activity, negative = inhibition was 7.15% [at 11.4 µM].
As to `CC(C(=O)NCc1ccc2c(c1)OCO2)N1c2cccc3cccc(c23)S1(=O)=O` (stereo unspecified), the half-maximal activity concentration (AC50) was 0.316 µM (active).
On the same count and under the same terms, the entry for `C[C@@H](CCc1ccccc1)NC[C@H](O)c1ccc(O)c(C(N)=O)c1` is “inactive”.
Regarding `COc1ccc([C@@H](Nc2ncccn2)c2cc3c(cc2O)OCO3)cc1`, the AC50 is 2.51 µM (active).
As to `Cc1ccc(OCc2ccc(C(=O)Nc3nccs3)o2)cc1C`, the half-maximal activity concentration (AC50) was 11.2 µM (active).

Values taken from PubChem BioAssay AID1851 (National Center for Advancing Translational Sciences (NCATS), 2009).
